Results taken from PubChem BioAssay (Tox21).
Several values for one entry are separate records, joined by “and”; a condition that tells them apart may be missing. Equal values may be shown once. Results filed as inconclusive are left out. Activity calls are given as the source filed them. Calls follow the shape of the dose curve; as a rule, active = well fitted curve in the direction sought with a large enough effect in the repeat runs; inconclusive = weak or mixed curves; inactive = no such curve, though single readings can be large; an effect the other way counts as inactive or inconclusive.

Tests used:
[1] = qHTS RealTime-Glo MT Cell Viability Assay in HepG2 cells - 40 hour (AID 1224870); also: nearly all actives have a fitted effect of over 50% in size
In short: (§1)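 Real-time viability: cells seeded at 600 per well together with NanoLuc and cell-permeant prosubstrate, compounds added after 5 h incubation. Luminescence tracked at 0, 8, 16, 24, 32 and 40 h of exposure.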

[2] = A CellTox Green Cytotoxicity Assay to monitor cytotoxicity in HEK293 cells - 40 hour (AID 1224871); also: nearly all actives have a fitted effect of over 45% in size; also: potency is read from the fitted curve at half-maximal effect
In short: (§2)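 Nonlytic real-time cytotoxicity: HEK293 + CellTox Green reagent plated, 5 h preincubation, pintool compound addition (23 nL in DMSO), 37 C for 40 h, fluorescence measured at successive time points.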

[3] = qHTS RealTime-Glo MT Cell Viability Assay in HEK293 cells - 16 hour (AID 1224872); also: nearly all actives have a fitted effect of over 50% in size; also: potency is read from the fitted curve at half-maximal effect
In short: (§3)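 HEK293 cells were seeded at 600 cells/well together with NanoLuc luciferase and cell-permeant prosubstrate, preincubated 5 h at 37 C/5% CO2, then given compound in DMSO by pintool. Luminescence from viable-cell prosubstrate reduction was read repeatedly over 40 h.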

[4] = qHTS RealTime-Glo MT Cell Viability Assay in HepG2 cells - 8 hour (AID 1224873); also: nearly all actives have a fitted effect of over 55% in size
In short: as §1

[5] = qHTS RealTime-Glo MT Cell Viability Assay in HEK293 cells - 40 hour (AID 1224874); conditions: RealTime-Glo luminescence; max response: active compounds read low; also: nearly all actives have a fitted effect of over 50% in size; also: potency is read from the fitted curve at half-maximal effect
In short: (§4)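 Cells were seeded together with NanoLuc luciferase and a prosubstrate that viable cells reduce to a luciferase substrate. After a 5 h incubation at 37 C/5% CO2, compounds were added and luminescence was measured repeatedly during 40 h of treatment.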

[6] = A CellTox Green Cytotoxicity Assay to monitor cytotoxicity in HEK293 cells - 24 hour (AID 1224875); also: nearly all actives have a fitted effect of over 45% in size; also: potency is read from the fitted curve at half-maximal effect
In short: as §2

[7] = qHTS RealTime-Glo MT Cell Viability Assay in HepG2 cells - 32 hour (AID 1224877); also: nearly all actives have a fitted effect of over 55% in size
In short: (§5)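 HepG2 cells were seeded at 600 cells/well together with NanoLuc luciferase and a cell-permeant prosubstrate, preincubated 5 h at 37 C/5% CO2, then pin-dosed with compounds in DMSO. Nonlytic luminescence from viable cells was read at each time point.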

[8] = A CellTox Green Cytotoxicity Assay to monitor cytotoxicity in HepG2 cells - 24 hour (AID 1224878); also: nearly all actives have a fitted effect of over 45% in size; also: potency is read from the fitted curve at half-maximal effect
In short: (§6)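 Read-out is fluorescence of a cyanine dye excluded from live cells that stains DNA of dead HepG2 cells, with signal proportional to cytotoxicity. Plates were read at 0, 8, 16, 24, 32 and 40 h after compound addition.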

[9] = A CellTox Green Cytotoxicity Assay to monitor cytotoxicity in HepG2 cells - 40 hour (AID 1224879); also: nearly all actives have a fitted effect of over 40% in size; also: potency is read from the fitted curve at half-maximal effect
In short: as §6

[10] = qHTS RealTime-Glo MT Cell Viability Assay in HEK293 cells - 0 hour (AID 1224880); also: top concentration of the series differs between compounds; nearly all actives have a fitted effect of over 45% in size
In short: as §4

[11] = A CellTox Green Cytotoxicity Assay to monitor cytotoxicity in HEK293 cells - 32 hour (AID 1224881); also: nearly all actives have a fitted effect of over 40% in size; also: potency is read from the fitted curve at half-maximal effect
In short: as §2

[12] = A CellTox Green Cytotoxicity Assay to monitor cytotoxicity in HepG2 cells - 0 hour (AID 1224882); also: nearly all actives have a fitted effect of over 35% in size
In short: as §6

[13] = A CellTox Green Cytotoxicity Assay to monitor cytotoxicity in HepG2 cells - 32 hour (AID 1224883); also: nearly all actives have a fitted effect of over 50% in size; also: potency is read from the fitted curve at half-maximal effect
In short: as §6

[14] = A CellTox Green Cytotoxicity Assay to monitor cytotoxicity in HEK293 cells - 8 hour (AID 1224884); also: nearly all actives have a fitted effect of over 35% in size; also: potency is read from the fitted curve at half-maximal effect
In short: as §2

[15] = qHTS RealTime-Glo MT Cell Viability Assay in HepG2 cells - 16 hour (AID 1224885); also: nearly all actives have a fitted effect of over 50% in size
In short: as §5

[16] = qHTS RealTime-Glo MT Cell Viability Assay in HEK293 cells - 24 hour (AID 1224886); also: nearly all actives have a fitted effect of over 50% in size; also: potency is read from the fitted curve at half-maximal effect
In short: as §3

[17] = qHTS RealTime-Glo MT Cell Viability Assay in HEK293 cells - 8 hour (AID 1224887); also: nearly all actives have a fitted effect of over 50% in size; also: potency is read from the fitted curve at half-maximal effect
In short: as §4

[18] = qHTS RealTime-Glo MT Cell Viability Assay in HepG2 cells - 0 hour (AID 1224889); also: nearly all actives have a fitted effect of over 50% in size
In short: as §5

[19] = A CellTox Green Cytotoxicity Assay to monitor cytotoxicity in HepG2 cells - 16 hour (AID 1224876); also: nearly all actives have a fitted effect of over 45% in size
In short: as §6

[20] = A CellTox Green Cytotoxicity Assay to monitor cytotoxicity in HEK293 cells - 16 hour (AID 1224888); also: nearly all actives have a fitted effect of over 35% in size
In short: as §2
% is scaled to controls: 0 for no effect and ±100 for the full control effect.

CCCCC(CC)CNCC(CC)CCCC (stereo not drawn)
inactive: Potency [1] | Potency [2] | Potency [3] | Potency [4] | max response [5] 8.85% | Potency [6] | Potency [7] | Potency [8] | Potency [9] | Potency [10] | Potency [11] | Potency [12] | Potency [13] | Potency [14] | Potency [15] | Potency [16] | Potency [17] | Potency [18]

CC(=N\O)/C(C)=N/O
inactive: Potency [1] | Potency [2] | Potency [3] | Potency [4] | max response [5] -18.2% | Potency [6] | Potency [19] | Potency [7] | Potency [8] | Potency [10] | Potency [11] | Potency [13] | Potency [14] | Potency [15] | Potency [16] | Potency [20] | Potency [18]

Cc1oncc1C(=O)Nc1ccc(C(F)(F)F)cc1
inactive: Potency [1] | Potency [2] | Potency [3] | Potency [4] | max response [5] 8.36% and -3.36% | Potency [6] | Potency [19] | Potency [7] | Potency [8] | Potency [10] | Potency [11] | Potency [12] | Potency [13] | Potency [15] | Potency [16] | Potency [17] | Potency [18]

CO[Si](C)(OC)OC
inactive: Potency [1] | Potency [2] | Potency [3] | Potency [4] | max response [5] 2.67% | Potency [6] | Potency [19] | Potency [7] | Potency [8] | Potency [10] | Potency [11] | Potency [12] | Potency [14] | Potency [15] | Potency [16] | Potency [20] | Potency [18]

O=C(O)c1ccc(CO)o1
inactive: Potency [1] | Potency [2] | Potency [3] | Potency [4] | max response [5] -0.778% | Potency [6] | Potency [7] | Potency [8] | Potency [9] | Potency [10] | Potency [11] | Potency [12] | Potency [13] | Potency [15] | Potency [20] | Potency [18]

O=C(O)c1c(O)c(-c2ccccc2)nc2ccccc12
inactive: Potency [1] | Potency [2] | Potency [3] | Potency [4] | max response [5] 0.412% | Potency [6] | Potency [19] | Potency [7] | Potency [8] | Potency [10] | Potency [11] | Potency [12] | Potency [13] | Potency [15] | Potency [16] | Potency [17] | Potency [20] | Potency [18]

CCCOC(=O)c1ccc(N)cc1
inactive: Potency [1] | Potency [2] | Potency [3] | Potency [4] | max response [5] -15% | Potency [6] | Potency [7] | Potency [8] | Potency [9] | Potency [10] | Potency [11] | Potency [12] | Potency [13] | Potency [15] | Potency [16] | Potency [17] | Potency [20]

CC1C2CC(CC2C2CCCC(O)C2)C1(C)C (stereo not drawn)
active: Potency [2] 49 µM | Potency [6] 49 µM | Potency [8] 43.6 µM | Potency [9] 43.6 µM | Potency [11] 49 µM | Potency [13] 43.6 µM | Potency [14] 43.6 µM
inactive: Potency [1] | Potency [3] | Potency [4] | max response [5] -15.9% | Potency [7] | Potency [10] | Potency [12] | Potency [15] | Potency [16] | Potency [17] | Potency [18]

Cc1nc2ccccn2c(=O)c1CCN1CCC(C(=O)c2ccc(F)cc2)CC1
active: Potency [3] 4.77 µM | Potency [5] 8.49 µM | Potency [16] 7.56 µM | Potency [17] 8.49 µM
inactive: Potency [1] | Potency [2] | Potency [4] | Potency [6] | Potency [7] | Potency [8] | Potency [9] | Potency [10] | Potency [11] | Potency [12] | Potency [13] | Potency [14] | Potency [15] | Potency [20] | Potency [18]

COC(=O)[C@@H]1CC2=CC(=O)CC[C@]2(C)[C@@]23O[C@@H]2C[C@@]2(C)[C@@H](CC[C@@]24CCC(=O)O4)[C@H]13
inactive: Potency [1] | Potency [2] | Potency [3] | Potency [4] | max response [5] 1.85% | Potency [6] | Potency [19] | Potency [7] | Potency [8] | Potency [10] | Potency [11] | Potency [12] | Potency [13] | Potency [14] | Potency [15] | Potency [17] | Potency [20] | Potency [18]

CCCCN(CCCC)CCCOC(=O)c1ccc(N)cc1
inactive: Potency [1] | Potency [2] | Potency [3] | Potency [4] | max response [5] -19.3% | Potency [6] | Potency [7] | Potency [8] | Potency [9] | Potency [10] | Potency [11] | Potency [12] | Potency [13] | Potency [14] | Potency [15] | Potency [16] | Potency [18]

C[Si](NC1CCCCC1)(NC1CCCCC1)NC1CCCCC1
inactive: Potency [1] | Potency [2] | Potency [3] | Potency [4] | max response [5] -24.6% | Potency [6] | Potency [7] | Potency [8] | Potency [10] | Potency [11] | Potency [12] | Potency [13] | Potency [14] | Potency [15] | Potency [16] | Potency [17] | Potency [20] | Potency [18]

CC(C)=CC=O
inactive: Potency [1] | Potency [2] | Potency [3] | Potency [4] | max response [5] 12.5% | Potency [6] | Potency [7] | Potency [8] | Potency [9] | Potency [10] | Potency [11] | Potency [12] | Potency [13] | Potency [14] | Potency [15] | Potency [16] | Potency [17] | Potency [20] | Potency [18]

CCOCCn1c(C2CCN(CCc3ccc(C(C)(C)C(=O)O)cc3)CC2)nc2ccccc21
inactive: Potency [1] | Potency [2] | Potency [3] | Potency [4] | max response [5] 0.952% | Potency [6] | Potency [7] | Potency [10] | Potency [11] | Potency [14] | Potency [15] | Potency [16] | Potency [17] | Potency [20] | Potency [18]

c1cc[c]([Bi]([c]2ccccc2)[c]2ccccc2)cc1
inactive: Potency [1] | Potency [2] | Potency [3] | Potency [4] | Potency [6] | Potency [19] | Potency [7] | Potency [11] | Potency [12] | Potency [14] | Potency [15] | Potency [17] | Potency [20] | Potency [18]
